Sampled rows, rich in hits. Any-hit rate of the full collection: about 2.8%.
pCIP destab: lowers stability of the mouse p/CIP coactivator protein | Q05BA5 | F442A p/CIP-EGFP cells, EGFP fluorescence, 16 h | decrease of EGFP signal, % at 10 µM | actives 0.01% (n = 290,000);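 active = EGFP signal decrease of at least 30% at 10 µM or well 3 SD below plate mean, unless failing retest; inactive = the rest, including hits failing retest or dose response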
Target sequence (Q05BA5 1-1403): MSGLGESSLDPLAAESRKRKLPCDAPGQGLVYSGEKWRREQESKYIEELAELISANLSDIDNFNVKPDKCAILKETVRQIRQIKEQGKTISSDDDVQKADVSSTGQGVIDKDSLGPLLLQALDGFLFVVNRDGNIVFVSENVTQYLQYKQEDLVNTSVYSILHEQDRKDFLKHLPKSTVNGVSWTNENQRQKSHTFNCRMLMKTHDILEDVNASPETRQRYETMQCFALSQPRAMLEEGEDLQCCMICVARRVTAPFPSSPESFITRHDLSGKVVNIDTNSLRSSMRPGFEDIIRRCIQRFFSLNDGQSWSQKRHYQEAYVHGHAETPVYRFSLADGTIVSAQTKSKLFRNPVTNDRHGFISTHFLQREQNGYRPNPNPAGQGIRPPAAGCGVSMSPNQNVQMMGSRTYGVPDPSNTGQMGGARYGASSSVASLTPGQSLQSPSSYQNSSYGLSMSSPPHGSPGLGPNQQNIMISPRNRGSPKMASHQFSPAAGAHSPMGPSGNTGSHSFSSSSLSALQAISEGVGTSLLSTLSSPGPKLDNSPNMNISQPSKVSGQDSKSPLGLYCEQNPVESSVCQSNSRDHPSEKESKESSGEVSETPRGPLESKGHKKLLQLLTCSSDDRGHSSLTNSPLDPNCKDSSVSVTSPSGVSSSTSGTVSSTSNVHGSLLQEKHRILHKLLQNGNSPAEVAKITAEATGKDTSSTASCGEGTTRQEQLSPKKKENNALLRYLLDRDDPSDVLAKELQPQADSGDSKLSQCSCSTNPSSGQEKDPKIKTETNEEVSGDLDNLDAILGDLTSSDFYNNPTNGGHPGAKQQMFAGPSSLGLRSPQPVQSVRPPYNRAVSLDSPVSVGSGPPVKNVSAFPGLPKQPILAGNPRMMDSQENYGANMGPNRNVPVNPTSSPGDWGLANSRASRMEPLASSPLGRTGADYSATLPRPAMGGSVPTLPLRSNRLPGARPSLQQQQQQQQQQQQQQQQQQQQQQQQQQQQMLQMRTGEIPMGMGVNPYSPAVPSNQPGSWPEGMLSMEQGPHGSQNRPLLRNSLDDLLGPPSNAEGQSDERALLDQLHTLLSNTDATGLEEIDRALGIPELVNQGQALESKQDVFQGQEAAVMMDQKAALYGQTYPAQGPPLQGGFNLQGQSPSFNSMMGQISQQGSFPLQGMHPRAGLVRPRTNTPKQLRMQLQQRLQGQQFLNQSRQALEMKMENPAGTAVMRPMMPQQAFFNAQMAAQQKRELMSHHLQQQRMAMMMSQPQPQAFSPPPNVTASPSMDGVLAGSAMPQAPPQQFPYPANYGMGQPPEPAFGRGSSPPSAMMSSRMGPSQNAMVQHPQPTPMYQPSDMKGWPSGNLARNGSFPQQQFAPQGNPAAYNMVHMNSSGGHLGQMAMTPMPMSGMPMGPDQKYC
AHR activator: activators of human aryl hydrocarbon receptor. AHR-responsive luciferase reporter cells, luminescence. activation, % at 5 µM. actives 2.5% (n = 320,000); in the data active = activation above about 47%;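 note: 0% = vehicle wells and 100% = reference agonist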
HIF act: HIF pathway transcriptional activation. activation, % at 7.5 µM (by protocol). actives 0.32% (n = 300,000). U2OS HRE-luciferase reporter, luminescence; normalized: DMSO 0%, desferrioxamine 100%. AID 1910;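 active = mean activation of at least 10% of the iron chelator positive control signal, with at least half of replicates also reaching 10%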
PolyA inhibitor: inhibitors of polyadenylation in S. cerevisiae; activity score, % at 12 µM; AID 1875; actives 0.02% (n = 300,000); S. cerevisiae SKY197-pL101 polyadenylation reporter, beta-gal luminescence; efflux-impaired pdr1/pdr3 knockout yeast; score 100 = 6 SD above DMSO;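 active = lowest replicate activity score at least 50, where 100 means six control SD above control mean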;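 note: yeast exposed to compound for 9 h at 30 °C; higher score means more reporter readthrough which indicates perturbed polyadenylation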
Platelet DG rel: platelet dense granule release activity | human platelet-rich plasma, SFLLRN dense granule ATP release, luminescence | inhibition, %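 (compounds screened at 7.5 µM in platelet-rich plasma)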 | actives 0.22% (n = 300,000);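 active = mean replicate score, as percent of positive control, at or above 50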
AHR act cf: confirmation of human aryl hydrocarbon receptor activators. activation, % at 9 µM. actives 87% (n = 2,300). human cells, AHR-responsive luciferase reporter, luminescence. shares compounds with AHR activator; in the data active = activation above about 49%;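 note: HepG2 hepatoma cells carrying a DRE-driven firefly luciferase reporter; 0% = vehicle wells and 100% = reference agonist wells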
PXR counter: counter-screen for AHR activators: human PXR activators; shares compounds with AHR activator; cell-based PXR reporter, luciferase luminescence; activation, % at 11.6 µM; actives 88% (n = 2,300); AID 434939; in the data active = activation above about 11%;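 note: human hepatoma DPX-2 cells expressing full-length human PXR; 0% = DMSO and 100% = reference agonist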
Numbers without * were called inactive.

How did Nc1nonc1-n1nnc(C(=O)N/N=C/c2ccccc2F)c1CN1CCc2ccccc21 do in these assays?
pCIP destab: 2; AHR activator: 9; HIF act: 0; PolyA inhibitor: -12; Platelet DG rel: 10

How did CNC(=O)COC(=O)c1ccc2c(c1)NC(=O)C1CCCN21 (stereo unspecified) do in these assays?
pCIP destab: -23; AHR activator: 0; HIF act: 2; PolyA inhibitor: -2; Platelet DG rel: 3

How did CCOCC(=O)Nc1c(C(=O)Nc2ccc3c(c2)OCO3)oc2ccccc12 do in these assays?
pCIP destab: -4; AHR activator: 102*; HIF act: 4; PolyA inhibitor: -19; Platelet DG rel: 10; AHR act cf: 106*; PXR counter: 51*

What do the screens show for `O=S(=O)(Nc1cc(Sc2cccc3cccnc23)c(O)c2ccccc12)c1ccc(F)cc1`?
pCIP destab: 1; AHR activator: 85*; HIF act: 0; PolyA inhibitor: -14; Platelet DG rel: -2; AHR act cf: 25; PXR counter: 132*

How did COc1ccc(Cl)cc1NC(=O)c1cccnc1 do in these assays?
pCIP destab: 6; AHR activator: 88*; HIF act: 0; PolyA inhibitor: 6; Platelet DG rel: -3; AHR act cf: 107*; PXR counter: 11*

What do the screens show for `CCn1nc(NS(=O)(=O)c2ccccc2)c2cc3ccccc3nc21`?
pCIP destab: 6; AHR activator: 7; HIF act: 0; PolyA inhibitor: 12; Platelet DG rel: 17

How did CCN(/N=C/c1ccc(Cl)cc1)c1cc(=O)n(C)c(=O)[nH]1 do in these assays?
pCIP destab: -18; AHR activator: 121*; HIF act: 0; PolyA inhibitor: -12; Platelet DG rel: 2; AHR act cf: 71*

How did CC1CCCC(C)N1C(=O)CSc1nnc(C2CCCCC2)o1 (stereo unspecified) do in these assays?
pCIP destab: -18; AHR activator: 6; HIF act: 0; PolyA inhibitor: 9; Platelet DG rel: -2

Results for CC(C)c1ccc(NC(=O)c2ccc(Br)o2)cc1 ?
pCIP destab: -5; AHR activator: 99*; HIF act: 1; PolyA inhibitor: -20; Platelet DG rel: 14; AHR act cf: 107*; PXR counter: 35*

Results for CC(C)N(CCNC(=O)C1CCCN(c2ncnc3c2nc2n3CCCCC2)C1)Cc1ccccc1 (stereo unspecified) ?
pCIP destab: 9; AHR activator: -2; HIF act: 0; PolyA inhibitor: 1; Platelet DG rel: 4

What do the screens show for `Cc1nn2c(NCc3ccccn3)cc(C(C)C)nc2c1-c1ccccc1`?
pCIP destab: 5; AHR activator: 5; HIF act: 0; PolyA inhibitor: -37; Platelet DG rel: 0

Results for O=C(N/N=C/c1ccc([N+](=O)[O-])cc1)c1cc2ccccc2o1 ?
pCIP destab: 2; AHR activator: 1; HIF act: 0; PolyA inhibitor: -1; Platelet DG rel: -8

What do the screens show for `CCCNC(=O)c1cc2c3ccccc3n(C)c2s1`?
pCIP destab: 0; AHR activator: 52*; HIF act: 0; PolyA inhibitor: -13; Platelet DG rel: 3

Results for O=c1nccc(Nc2ccccc2)[nH]1 ?
pCIP destab: 4; AHR activator: 0; HIF act: -1; PolyA inhibitor: 5; Platelet DG rel: -4

What do the screens show for `Fc1ccc(/C=N/N2CCN(Cc3ccccc3)CC2)cc1`?
pCIP destab: 9; AHR activator: -2; HIF act: 3; PolyA inhibitor: 14; Platelet DG rel: -1

How did Cc1c(=O)n(OCc2ccccc2F)c2ccccc2[n+]1[O-] do in these assays?
pCIP destab: -17; AHR activator: 94*; HIF act: -1; PolyA inhibitor: 0; Platelet DG rel: 10; AHR act cf: 139*; PXR counter: 26*

Results for Cc1c(C(=O)NC2CCC(C)CC2)oc2ccccc12 (stereo unspecified) ?
pCIP destab: 7; AHR activator: 6; HIF act: 4; PolyA inhibitor: -8; Platelet DG rel: 25

How did O=[N+]([O-])c1ccc(N=NNc2ccccc2)cc1 do in these assays?
pCIP destab: -2; AHR activator: 2; HIF act: 2; PolyA inhibitor: -12; Platelet DG rel: 0

Results for CSc1ccccc1NC(=O)CSc1cccc[n+]1[O-] ?
AHR activator: 0

Results for CC(NC(=O)C(=O)c1cn(CC(=O)N2CCOCC2)c2ccccc12)c1ccccc1 (stereo unspecified) ?
pCIP destab: -3; AHR activator: 4; HIF act: 0; PolyA inhibitor: -2; Platelet DG rel: 16

What do the screens show for `Cc1cc(/C=C2\NC(=S)NC2=O)c(C)n1-c1cccnc1`?
pCIP destab: -12; AHR activator: 100*; HIF act: 0; PolyA inhibitor: 9; Platelet DG rel: -13; AHR act cf: 59*; PXR counter: 33*

What do the screens show for `COc1ccc(C#Cc2c(-c3ccc(OC)cc3)oc3ccc(-c4ccc(OC)cc4)cc23)cc1`?
AHR activator: 1; HIF act: 4; PolyA inhibitor: 1; Platelet DG rel: 0

What do the screens show for `Cn1cc(C(=O)Nc2ccc(Cl)cc2)c(C(F)(F)F)n1`?
pCIP destab: -8; AHR activator: 107*; HIF act: 0; PolyA inhibitor: -11; Platelet DG rel: 12; AHR act cf: 101*; PXR counter: 27*

What do the screens show for `COCCNC(=S)N/N=C/c1ccc(-c2ccc([N+](=O)[O-])cc2)o1`?
pCIP destab: -14; AHR activator: 128*; HIF act: 0; PolyA inhibitor: -16; Platelet DG rel: -5; AHR act cf: 89*; PXR counter: 11*

Results for CCOc1ccccc1Nc1nc(-c2sc(NC(=O)c3ccc([N+](=O)[O-])cc3)nc2C)cs1 ?
pCIP destab: -10; AHR activator: 30; HIF act: 0; PolyA inhibitor: 1; Platelet DG rel: -1

What do the screens show for `CCOc1ccc(NC(=O)Nc2cccc(C)n2)cc1`?
pCIP destab: 0; AHR activator: 80*; HIF act: 2; PolyA inhibitor: -5; Platelet DG rel: 2; AHR act cf: 71*; PXR counter: 18*

How did Cc1ccc(C(=O)C(C)OC(=O)Cn2c(C)csc2=O)cc1 (stereo unspecified) do in these assays?
pCIP destab: -1; AHR activator: 1; HIF act: -1; PolyA inhibitor: -1; Platelet DG rel: 1

What do the screens show for `COc1nc(-c2ccccc2)ccc1-c1noc(-c2ccccc2)n1`?
pCIP destab: 2; AHR activator: 45; HIF act: 1; PolyA inhibitor: -6; Platelet DG rel: 1

What do the screens show for `O=c1[nH]cnc2c1sc1nc(C(F)F)cc(-c3ccccc3)c12`?
AHR activator: 106*; AHR act cf: 76*; PXR counter: 10*

How did O=C(Nc1cccc(C(=O)Nc2ccc(Cl)cn2)c1)c1ccccc1 do in these assays?
pCIP destab: -7; AHR activator: 82*; HIF act: 1; PolyA inhibitor: -15; Platelet DG rel: -1; AHR act cf: 12; PXR counter: 19*
